# PubChem BioAssay (NCATS)
# Records with an inconclusive call do not appear. A call without a number means that no potency is given here. Activity calls are given as the source filed them. Calls come from the whole dose curve; as a rule, active = well fitted cell-killing curve with a large enough effect; inconclusive = small, poorly fitted or top-dose-only effect, or effect the other way; inactive = flat fitted curve, though single readings scatter.
# Tested on: OV90
# Test: Primary qHTS to identify gynecologic anti-cancer compounds using libraries of approved drugs and bioactive compounds (AID 1345084); note: nearly all actives have a fitted effect of over 55% in size
# Details: Gynecologic cancer cell panel viability, ATPlite luminescence, 48 h; series mostly up to 57.5 µM
# Outline: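 Cells, 1,000 per well, were allowed to settle for 16 h at 37 C before compound addition. Five concentrations were tested for 48 h, and viability was read by ATPlite luminescence after 15 min at room temperature.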
Structure (SMILES),Potency,"activity change, negative = cytotoxicity"
C[C@@H]1N[C@H]2N(C1=O)c1ccccc1[C@@]2(O)C[C@@H]1C(=O)N[C@@H](C)c2nc3ccccc3c(=O)n21,inactive,–
COC(=O)C1=CO[C@@H](O[C@@H]2O[C@H](CO)[C@@H](O)[C@H](O)[C@H]2O)[C@H]2[C@@H]1C=C[C@@]21C=C([C@H](C)O)C(=O)O1,inactive,–
CC(C)C(NC(=O)c1ccc2ccccc2n1)C(=O)NC(CC(=O)O)C(=O)COc1c(F)cccc1F (centres undefined),inactive,–
CC1CCCCN1S(=O)(=O)c1ccc(N2CCCC2=O)cc1 (centres undefined),inactive,–
COc1cc2c(cc1OC)N1C(=O)C[C@]34C=CCN5CC[C@@H]2[C@@H](CC3)[C@]514,inactive,–
C=C1CC2C(C)(CCC(=O)O)C(C(C)(C)O)CCC2(C)C2C(=O)OC(C)(C(=O)OC)C(=O)C12C (centres undefined),inactive,–
CCc1ccc(Cc2ccc3c(c2)[C@]2(OC3)O[C@H](CO)[C@@H](O)[C@H](O)[C@H]2O)cc1,inactive,–
OC[C@H]1O[C@@H](Oc2cc(O)c3c(c2)O[C@@H](c2ccc(O)cc2)[C@H](O)C3)[C@H](O)[C@@H](O)[C@@H]1O,inactive,–
CC[C@@](C)(Nc1ccnc(-c2c[nH]c3ncccc23)n1)C(=O)NCC(F)(F)F,inactive,–
CC1=C(C(=O)O)/C(=C/CO[C@@H]2O[C@H](COC(=O)/C=C/c3ccc(O)cc3)[C@@H](O)[C@H](O)[C@H]2O)C(O)C1 (some centres undefined),inactive,–
C[C@H](CCC(=O)O)[C@H]1CC[C@H]2[C@@H]3C[C@H](O)[C@@H]4C[C@H](O)CC[C@]4(C)[C@H]3CC[C@]12C,inactive,–
CC1CC[C@]2(C(=O)O)CC[C@]3(C(=O)O)C(=CCC4[C@@]5(C)CC[C@H](O[C@@H]6O[C@H](CO)[C@@H](O)[C@H](O)[C@H]6O)C(C)(C)C5CC[C@]43C)C2C1C (some centres undefined),inactive,–
CC(=O)N[C@@H](C(=O)O[C@H]1CCC(C)(C)[C@@H]2CCC3=C(COC3=O)[C@@]12C)C(C)C,inactive,–
CC1OC2OC(=O)C3(C)CC4=C(CO)C5=C(CC(=O)C4(C)C(C1=O)C23)C(C)(C)OC(=O)C5 (centres undefined),inactive,–
CC1(C)CC2=C3C=CC4C5(C)CCC(O)C(C)(C)C5CCC4(C)C3(C)CCC2(C)C(O)C1 (centres undefined),inactive,–
COc1cc(O)cc(C)c1C(=O)O[C@H]1[C@@H](OC(C)=O)[C@H](n2ccc(=O)[nH]c2=O)O[C@@H]1CO,inactive,–
Fc1ccc2nc(CCC#Cc3ccccn3)cn2c1,inactive,–
C=C[C@H]1C(O[C@@H]2O[C@H](CO)[C@@H](O)[C@H](O)[C@H]2O)OC=C2C(=O)N3CCc4c([nH]c5ccccc45)C3CC21 (some centres undefined),inactive,–
O=C1NC(=O)C(c2cn(-c3ccccc3)nc2-c2ccc(F)cc2)N1 (centres undefined),inactive,–
CC(=O)OC1C(O)C2C(C)C3=CC(=O)OC3(O)CC2C2(C)CCCC(C)(CO)C12 (centres undefined),inactive,–

Structure (SMILES),Potency,"activity change, negative = cytotoxicity"
O=C(NCc1cccc(O)c1)Nc1nc(-c2ccncc2)cs1,inactive,–
CC1(O)CCCC2(C)C1CCC13CC(CO)C(CCC12)C3 (centres undefined),inactive,–
CC1=CC2C(CC1OC1OC(CO)C(O)C(O)C1O)C(C)CC(=O)C2C(C)C (centres undefined),inactive,–
CC(=O)O[C@@H]1C[C@@H](OC(C)=O)C(C)(C)/C=C/[C@H](C)[C@H](OC(C)=O)[C@@]2(O)C[C@H](C)[C@H](OC(=O)c3ccccc3)[C@@H]2/C=C/1C,inactive,–
O=C(NCc1cccc(O)c1)c1cc2cc(F)ccc2[nH]1,inactive,–
COC1CC(O[C@H]2CC[C@@]3(C)C(CCC4C3[C@H](OC(C)=O)[C@@H](OC(=O)/C=C/c3ccccc3)[C@]3(C)C(C(C)=O)CC[C@]43O)C2)OC(C)C1OC1CC(OC)C(OC2CC(OC)C(OC3OC(C)C(OC4OC(CO)C(O)C(O)C4O)C(OC)C3O)C(C)O2)C(C)O1 (some centres undefined),–,-0.788% [at 6.55 µM] (inactive)
COc1cc(Br)c(S(=O)(=O)Nc2ccc(C(F)(F)F)c(O[C@@H]3CCN(C)C3)c2)cc1OC,inactive,–
COc1c2ccoc2cc2oc(CO[C@@H]3O[C@H](CO)[C@@H](O)[C@H](O)[C@H]3O)cc(=O)c12,inactive,–
COC(=O)C1=COC(O[C@@H]2O[C@H](CO)[C@@H](O)[C@H](O)[C@H]2O)[C@H]2[C@@H]1[C@H](OC(=O)CCc1ccc(O)cc1)C[C@]2(C)O (some centres undefined),inactive,–
COC(=O)N[C@H](C(=O)N1[C@@H]2CC[C@@H](C2)[C@H]1c1nc2ccc(-c3ccc4c(c3)C(F)(F)c3cc(-c5cnc([C@@H]6CCC7(CC7)N6C(=O)[C@@H](NC(=O)OC)C(C)C)[nH]5)ccc3-4)cc2[nH]1)C(C)C,inactive,–
CC(c1ncncc1F)C(O)(Cn1cncn1)c1ccc(F)cc1F (centres undefined),inactive,–
O=C(OC[C@H]1O[C@H](O[C@]2(CO)O[C@H](CO)[C@@H](O)[C@@H]2O)[C@H](O)[C@@H](O)[C@@H]1O)c1ccccc1,inactive,–
CC(C)(C)c1ccc(S(=O)(=O)Nc2ccc(Cl)cc2C(=O)c2cc[n+]([O-])cc2)cc1,inactive,–
CC(CO)C1CCC2(C)CC3C(CO)CC(O)C3C(C)(O)C/C=C/12 (centres undefined),inactive,–
CC12CCC3c4ccc(O)cc4CCC3C1CC(OC1OC(C(=O)O)C(O)C(O)C1O)C2O (centres undefined),inactive,–
CCNCc1nc2c(N)nc3ccccc3c2n1CC(C)(C)O,inactive,–
OC[C@H]1O[C@@H](OCCc2ccccc2)[C@H](O[C@@H]2OC[C@](O)(CO)[C@H]2O)[C@@H](O)[C@@H]1O,inactive,–
COc1cc(C2Oc3c(OC)cc(CCCO)cc3C2CO)ccc1O[C@H]1O[C@H](C)[C@@H](O)[C@H](O)[C@@H]1O (some centres undefined),inactive,–
COc1cc2c3c(cc4ccccc4c3c1O)NC2=O,inactive,–
